Source: PubChem BioAssay (NCI)
Compounds without any hit were thinned out: in the full panel of roughly 83,000, 20% have a hit.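 A percent growth of 40 corresponds to 60% growth inhibition; 0 means no net growth; -100 means all cells died. Active threshold: below 10.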 Calls of active or inactive are those of the source.

Experiments:
Assay in all cases: NCI-60 one-dose screen, 48 h (100 = growth as untreated, 0 = no growth, -100 = all killed)
Conditions in all cases: 10 µM unless noted
DU-145 prostate = system: DU-145 prostate
K-562 leukemia = system: K-562 leukemia
MALME-3M melanoma = system: MALME-3M melanoma
MDA-MB-231 breast = system: MDA-MB-231 breast
RXF 393 renal = system: RXF 393 renal
SF-268 CNS = system: SF-268 CNS
SF-295 CNS = system: SF-295 CNS
SF-539 CNS = system: SF-539 CNS
UACC-257 melanoma = system: UACC-257 melanoma
M14 melanoma = system: M14 melanoma
HCT-15 colon = system: HCT-15 colon
HT29 colon = system: HT29 colon
SNB-75 CNS = system: SNB-75 CNS
SNB-19 CNS = system: SNB-19 CNS
U251 CNS = system: U251 CNS
PC-3 prostate = system: PC-3 prostate
SK-MEL-5 melanoma = system: SK-MEL-5 melanoma
UACC-62 melanoma = system: UACC-62 melanoma
LOX IMVI melanoma = system: LOX IMVI melanoma
SK-MEL-28 melanoma = system: SK-MEL-28 melanoma

Measured: growth

COc1ccc(-c2nc(SCCC(C)C)nc(N/N=C(/C)c3ccc(N)cc3)c2C#N)cc1
inactive: DU-145 prostate 97.1% | K-562 leukemia 94.3% | MALME-3M melanoma 104% | MDA-MB-231 breast 82.3% | RXF 393 renal 86.2% | SF-268 CNS 92% | SF-295 CNS 102% | SF-539 CNS 87.9% | UACC-257 melanoma 102% | M14 melanoma 111% | HCT-15 colon 97.6% | HT29 colon 104% | SNB-75 CNS 81.4% | SNB-19 CNS 81.6% | U251 CNS 90.3% | PC-3 prostate 96.5% | SK-MEL-5 melanoma 99.5% | UACC-62 melanoma 87.5% | LOX IMVI melanoma 91.6% | SK-MEL-28 melanoma 121%

O=C(CSc1nnc(-c2ccc(Cl)c(Cl)c2)n1-c1ccccc1)Nc1ccc(C(=O)/C=C/c2ccc(Cl)cc2)cc1
inactive: DU-145 prostate 98.3% | K-562 leukemia 81.9% | MALME-3M melanoma 94.6% | MDA-MB-231 breast 86.5% | RXF 393 renal 92.1% | SF-268 CNS 92.2% | SF-295 CNS 98.2% | SF-539 CNS 97.9% | UACC-257 melanoma 77.3% | M14 melanoma 82.2% | HCT-15 colon 92.3% | HT29 colon 85.9% | SNB-75 CNS 69.9% | SNB-19 CNS 94.1% | U251 CNS 84% | PC-3 prostate 62.5% | SK-MEL-5 melanoma 93.1% | UACC-62 melanoma 76.7% | LOX IMVI melanoma 97.5% | SK-MEL-28 melanoma 104%

O=C(Nc1ncc(Cc2cc(C(F)(F)F)ccc2Cl)s1)C(=S)N1CCOCC1
inactive: DU-145 prostate 100% | K-562 leukemia 82.2% | MALME-3M melanoma 92.7% | MDA-MB-231 breast 87.4% | RXF 393 renal 92.6% | SF-268 CNS 88.7% | SF-295 CNS 88.8% | SF-539 CNS 101% | UACC-257 melanoma 95% | M14 melanoma 86.7% | HCT-15 colon 78.6% | HT29 colon 95.1% | SNB-75 CNS 86.7% | SNB-19 CNS 96.9% | U251 CNS 90.3% | PC-3 prostate 81.3% | SK-MEL-5 melanoma 96.6% | UACC-62 melanoma 72.6% | LOX IMVI melanoma 90.5% | SK-MEL-28 melanoma 114%

COc1cc(/C=C2\C(=O)N(CCOc3cc(O)c4c(=O)cc(-c5ccccc5)oc4c3)c3ccccc32)cc(OC)c1O
inactive: DU-145 prostate 94% | K-562 leukemia 22.6% | MALME-3M melanoma 77.6% | MDA-MB-231 breast 64.2% | RXF 393 renal 85.9% | SF-268 CNS 70.6% | SF-295 CNS 86.6% | SF-539 CNS 69.9% | UACC-257 melanoma 104% | M14 melanoma 28.1% | HCT-15 colon 28% | HT29 colon 136% | SNB-75 CNS 44.9% | SNB-19 CNS 65.3% | U251 CNS 39.7% | PC-3 prostate 76.2% | SK-MEL-5 melanoma 68.1% | UACC-62 melanoma 24.6% | LOX IMVI melanoma 36.7% | SK-MEL-28 melanoma 83.6%

CSc1nn2c(-c3cc4cc(Br)ccc4oc3=O)ccnc2c1C#N
inactive: DU-145 prostate 110% | K-562 leukemia 104% | MALME-3M melanoma 120% | MDA-MB-231 breast 105% | RXF 393 renal 109% | SF-268 CNS 103% | SF-295 CNS 103% | SF-539 CNS 106% | UACC-257 melanoma 106% | M14 melanoma 104% | HCT-15 colon 102% | HT29 colon 114% | SNB-75 CNS 90.5% | SNB-19 CNS 105% | U251 CNS 102% | PC-3 prostate 105% | SK-MEL-5 melanoma 101% | UACC-62 melanoma 99.7% | LOX IMVI melanoma 97.4% | SK-MEL-28 melanoma 105%

C=C(C)[C@@H]1CC[C@]2(C(=O)NC(C)=O)CC[C@]3(C)[C@H](CC[C@@H]4[C@@]5(C)CCCNC(C)(C)[C@@H]5CC[C@]43C)[C@@H]12
inactive: DU-145 prostate 24.8% | MDA-MB-231 breast 23.7% | RXF 393 renal 25.2% | SF-268 CNS 60.5% | SF-295 CNS 77.6% | SNB-75 CNS 52% | SNB-19 CNS 58.3% | PC-3 prostate 27.4% | UACC-62 melanoma 81.6%
active: K-562 leukemia 3% | MALME-3M melanoma -83.3% | SF-539 CNS -79.6% | UACC-257 melanoma -64.5% | M14 melanoma -65.3% | HCT-15 colon -33.2% | HT29 colon -5.24% | U251 CNS -41.6% | SK-MEL-5 melanoma -94.5% | LOX IMVI melanoma -81.8% | SK-MEL-28 melanoma -88.4%

O=c1ccc2c(ccc3ncccc32)o1
inactive: DU-145 prostate 117% | K-562 leukemia 113% | MALME-3M melanoma 121% | MDA-MB-231 breast 120% | RXF 393 renal 95% | SF-268 CNS 113% | SF-295 CNS 90.4% | SF-539 CNS 106% | UACC-257 melanoma 110% | M14 melanoma 128% | HCT-15 colon 108% | HT29 colon 99.9% | SNB-75 CNS 105% | SNB-19 CNS 118% | U251 CNS 109% | PC-3 prostate 94.3% | SK-MEL-5 melanoma 95% | UACC-62 melanoma 112% | LOX IMVI melanoma 102% | SK-MEL-28 melanoma 113%

CN1CC(c2ccccc2)C(C(=O)c2ccc(Br)cc2)C12C(=O)Nc1ccccc12 (stereo not given)
inactive: DU-145 prostate 104% | K-562 leukemia 75.3% | MALME-3M melanoma 99.4% | MDA-MB-231 breast 94.7% | RXF 393 renal 92.6% | SF-268 CNS 91.2% | SF-295 CNS 93.9% | SF-539 CNS 102% | UACC-257 melanoma 103% | M14 melanoma 102% | HCT-15 colon 95.7% | HT29 colon 87.2% | SNB-75 CNS 96.1% | SNB-19 CNS 89.9% | U251 CNS 94.1% | PC-3 prostate 70.7% | SK-MEL-5 melanoma 99% | UACC-62 melanoma 78.4% | LOX IMVI melanoma 97.3% | SK-MEL-28 melanoma 114%

COC(=O)CCc1c(/C=C2\N=C(c3ccc[nH]3)C=C2OC)[nH]c(C)c1C(=O)OCc1ccccc1
active: K-562 leukemia 6.23% | MALME-3M melanoma -5.75% | MDA-MB-231 breast -12.6% | RXF 393 renal -15.9% | SF-295 CNS -30.4% | SF-539 CNS -16.9% | UACC-257 melanoma 9.69% | M14 melanoma -24.7% | HCT-15 colon -1.22% | HT29 colon 9.15% | SNB-75 CNS -17.6% | U251 CNS 3.55% | PC-3 prostate 6.14% | SK-MEL-5 melanoma -52.4% | UACC-62 melanoma -29.2% | LOX IMVI melanoma -52.7%
inactive: DU-145 prostate 29.9% | SF-268 CNS 21.4% | SNB-19 CNS 39.3% | SK-MEL-28 melanoma 16.8%

COc1cc2c(cc1OC)CC[N+](CCC[N+](C)(C)C)=C2
inactive: DU-145 prostate 108% | K-562 leukemia 111% | MALME-3M melanoma 89% | MDA-MB-231 breast 115% | RXF 393 renal 113% | SF-268 CNS 91.7% | SF-295 CNS 97% | SF-539 CNS 98% | UACC-257 melanoma 100% | M14 melanoma 91.7% | HCT-15 colon 101% | HT29 colon 88.5% | SNB-75 CNS 80.2% | SNB-19 CNS 110% | U251 CNS 98.9% | PC-3 prostate 83.9% | SK-MEL-5 melanoma 104% | UACC-62 melanoma 110% | LOX IMVI melanoma 99.3% | SK-MEL-28 melanoma 98.7%

C#Cc1c(I)n(C2OC(CO[Si](C)(C)C(C)(C)C)C3OC(C)(C)OC32)c(=O)[nH]c1=O (stereo not given)
active: K-562 leukemia -35.5% | RXF 393 renal -72.3% | HCT-15 colon -9.25% | U251 CNS 3.76% | PC-3 prostate -61.1% | LOX IMVI melanoma -80.6% | SK-MEL-28 melanoma -56.7%
inactive: DU-145 prostate 25.1% | MALME-3M melanoma 66.4% | MDA-MB-231 breast 16.1% | SF-268 CNS 100% | SF-295 CNS 120% | SF-539 CNS 92.4% | UACC-257 melanoma 64.1% | M14 melanoma 76.4% | HT29 colon 38.6% | SNB-75 CNS 86.8% | SNB-19 CNS 94.2% | SK-MEL-5 melanoma 96.6% | UACC-62 melanoma 82.1%

C=C(C)[C@@H]1CC[C@]2(COCCCNCCCN)CC[C@]3(C)[C@H](CC[C@@H]4[C@@]5(C)CC[C@H](OCCCN)C(C)(C)[C@@H]5CC[C@]43C)[C@@H]12
active: DU-145 prostate -49.5% | K-562 leukemia -40% | MALME-3M melanoma -88.1% | MDA-MB-231 breast -85.6% | SF-268 CNS -35% | SF-539 CNS -95.7% | M14 melanoma -83% | HCT-15 colon -88.4% | HT29 colon -79.7% | SNB-19 CNS -78.3% | U251 CNS -94.3% | PC-3 prostate -10% | UACC-62 melanoma -88.1% | LOX IMVI melanoma -93.8%
inactive: RXF 393 renal 28.8% | SF-295 CNS 102% | UACC-257 melanoma 13.8% | SNB-75 CNS 10.1% | SK-MEL-5 melanoma 67.2% | SK-MEL-28 melanoma 16.1%

Oc1ccc(C(c2ccc(O)cc2)c2ccc(Cl)cn2)cc1
active: RXF 393 renal -57% | SNB-75 CNS -32.5% | PC-3 prostate -32.2% | LOX IMVI melanoma -42.6%
inactive: DU-145 prostate 56.7% | K-562 leukemia 71.8% | MALME-3M melanoma 107% | MDA-MB-231 breast 77.1% | SF-268 CNS 92.4% | SF-295 CNS 30.9% | SF-539 CNS 83.4% | UACC-257 melanoma 95.5% | M14 melanoma 85.5% | HCT-15 colon 23.2% | HT29 colon 47.9% | SNB-19 CNS 71.9% | U251 CNS 97% | SK-MEL-5 melanoma 96.5% | UACC-62 melanoma 39.3% | SK-MEL-28 melanoma 112%

CCNCCNc1c(C)c(-c2ccc(C(F)(F)F)cc2)c(C#N)c2nc3ccccc3n12
inactive: DU-145 prostate 99.1% | K-562 leukemia 54.8% | MALME-3M melanoma 109% | MDA-MB-231 breast 90.9% | RXF 393 renal 90.4% | SF-268 CNS 80.8% | SF-295 CNS 91.4% | SF-539 CNS 82.7% | UACC-257 melanoma 79.6% | M14 melanoma 56.1% | HCT-15 colon 78.6% | HT29 colon 77.3% | SNB-75 CNS 57.6% | SNB-19 CNS 78.6% | U251 CNS 78.8% | PC-3 prostate 76.1% | SK-MEL-5 melanoma 87.2% | UACC-62 melanoma 92.4% | LOX IMVI melanoma 82.5% | SK-MEL-28 melanoma 103%

CNC(=O)c1cc(Oc2ccc3nc(NC(=O)c4cc(C(F)(F)F)cc(C(F)(F)F)c4)sc3c2)ccn1
inactive: DU-145 prostate 27.5% | K-562 leukemia 13.3% | SF-268 CNS 23.6% | SF-539 CNS 19.1% | M14 melanoma 22% | HCT-15 colon 32.1% | HT29 colon 31.5% | SNB-75 CNS 28.5% | SNB-19 CNS 15.5% | U251 CNS 14.2% | LOX IMVI melanoma 27.4% | SK-MEL-28 melanoma 26.4%
active: MALME-3M melanoma 2.93% | MDA-MB-231 breast 8.74% | RXF 393 renal -3.77% | SF-295 CNS 3.03% | UACC-257 melanoma 0.459% | PC-3 prostate 8.79% | SK-MEL-5 melanoma -39.9% | UACC-62 melanoma 2.25%
